The panel holds about 83,000 compounds, 20% with a hit somewhere; the sample as a whole holds those more often.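 Cell lines were cultured in 96-well plates, exposed to a single compound concentration, and assessed for percent growth 48 hours later.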 Values without a mark were called inactive. Calls of active or inactive are those of the source. Rule for the calls: active = growth percent below 10; inactive = the rest.

The results in this text go back to PubChem BioAssay (NCI).

Some test systems named below: HCT-15 colon; HT29 colon; SNB-75 CNS; SNB-19 CNS; U251 CNS; PC-3 prostate; SK-MEL-5 melanoma; UACC-62 melanoma; LOX IMVI melanoma; SK-MEL-28 melanoma; SK-MEL-2 melanoma; EKVX NSCLC; SN12C renal; UO-31 renal; TK-10 renal; ACHN renal; CAKI-1 renal; A498 renal; CCRF-CEM leukemia; MOLT-4 leukemia.
Holding throughout (assay): NCI-60 one-dose screen, 48 h (100 = growth as untreated, 0 = no growth, -100 = all killed)
What all share (settings): 10 µM unless noted

Take `C=C(CBr)[C@@H]1CC[C@]2(C(=O)O)CC[C@]3(C)[C@H](CC[C@@H]4[C@@]5(C)CCC(=O)C(C)(C)[C@@H]5CC[C@]43C)[C@@H]12`: the growth with HCT-15 colon was 73.2%; in the assay on HT29 colon, 97.5%; in the assay with SNB-75 CNS it was 98.7%; with SNB-19 CNS it was 78.7%; in the assay on U251 CNS, 70.9%; in the assay on PC-3 prostate, 57.4%. Besides, the growth in the assay with SK-MEL-5 melanoma is 50.5%; with UACC-62 melanoma, 69%; in the assay with LOX IMVI melanoma, 75.4%; in the assay with SK-MEL-28 melanoma, 88.7%; in the assay on SK-MEL-2 melanoma, 79.7%; with EKVX NSCLC, 86.5%. The growth is 72.5% in the assay on SN12C renal; 56.2% in the assay with UO-31 renal; 112% with TK-10 renal; 81.4% in the assay on ACHN renal; 82% in the assay on CAKI-1 renal; 110% with A498 renal. Moreover, the growth was 50.3% in the assay on CCRF-CEM leukemia and 54.4% in the assay with MOLT-4 leukemia.

Consider `CCc1ccc(CCCC(=O)O)cc1`, for which the growth with HCT-15 colon is 101%; in the assay on HT29 colon it was 101%; in the assay on SNB-75 CNS, 87.9%; with SNB-19 CNS, 95.7%; in the assay on U251 CNS, 101%; in the assay on PC-3 prostate, 96.8%. Also, the growth in the assay on SK-MEL-5 melanoma was 102%; with UACC-62 melanoma it was 96.8%; with LOX IMVI melanoma it was 99.5%; in the assay with SK-MEL-28 melanoma it was 108%; in the assay on SK-MEL-2 melanoma, 103%; with EKVX NSCLC, 96.3%. The growth was 93.7% in the assay on SN12C renal; 92.1% in the assay with UO-31 renal; 99.9% in the assay with TK-10 renal; 101% with ACHN renal; 94% in the assay on CAKI-1 renal; 95% in the assay on A498 renal. Moreover, the growth in the assay with CCRF-CEM leukemia was 104%; in the assay with MOLT-4 leukemia, 98.8%.

Take `Cc1ccc2c(n1)C(=O)C(Br)=C(C1CCCC1)C2=O`: the growth is 99.5% in the assay with HCT-15 colon; 109% in the assay with HT29 colon; 99.7% with SNB-75 CNS; 98.1% in the assay on SNB-19 CNS; 97.4% in the assay with U251 CNS; 89.9% with PC-3 prostate. In addition, the growth in the assay on SK-MEL-5 melanoma was 97.3%; in the assay on UACC-62 melanoma it was 98.5%; in the assay on LOX IMVI melanoma, 91.6%; in the assay with SK-MEL-28 melanoma it was 117%; with SK-MEL-2 melanoma, 112%; with EKVX NSCLC it was 98.9%. Further, the growth with SN12C renal was 95.2%; in the assay on UO-31 renal, 78.3%; in the assay with TK-10 renal, 120%; in the assay on ACHN renal it was 77.9%; in the assay on CAKI-1 renal, 90.8%; in the assay on A498 renal, 108%. The growth in the assay with CCRF-CEM leukemia is 26.2%; with MOLT-4 leukemia it was 34.6%.

`CCCNc1nc2ccccc2c2c1S(=O)(=O)c1ccc(Cl)cc1C2=O`: the growth was 7.22% (active) in the assay with HCT-15 colon; 9.72% (active) in the assay on HT29 colon; 15.6% in the assay on SNB-75 CNS; 24.4% in the assay with SNB-19 CNS; 1.6% (active) with U251 CNS; 25.1% with PC-3 prostate. For the same compound, the growth in the assay with SK-MEL-5 melanoma is 2.77% (active); in the assay on UACC-62 melanoma, 10.9%; with LOX IMVI melanoma, 4.45% (active); in the assay on SK-MEL-28 melanoma, 32.8%; with SK-MEL-2 melanoma, 8.94% (active); in the assay with EKVX NSCLC, 25.8%. Also, the growth was -1.38% (active) in the assay on SN12C renal; 10.9% with UO-31 renal; 17.3% in the assay on TK-10 renal; 10.7% with ACHN renal; 18.2% in the assay with CAKI-1 renal; 31.1% in the assay with A498 renal. Further, the growth with CCRF-CEM leukemia was -5.94% (active); with MOLT-4 leukemia, 4.02% (active).

For the compound `Cn1cc(-c2csc(-c3cn(C(=O)OC(C)(C)C)c4ccc(Br)cc34)n2)c2ccnc(Cl)c21`, the growth in the assay with HCT-15 colon is 24.2%; with HT29 colon, 88.5%; with SNB-75 CNS it was 2.34% (active); in the assay on SNB-19 CNS, 44%; with U251 CNS it was 45.3%; in the assay with PC-3 prostate, 44.2%. The growth in the assay on SK-MEL-5 melanoma was 95%; in the assay with UACC-62 melanoma it was 96.1%; in the assay on LOX IMVI melanoma, 89.1%; with SK-MEL-28 melanoma, 94.7%; in the assay with SK-MEL-2 melanoma it was 96.3%; in the assay with EKVX NSCLC it was 87.7%. In addition, the growth is 93.6% with SN12C renal; 96% in the assay with UO-31 renal; 92.9% in the assay with TK-10 renal; 82.8% in the assay on ACHN renal; 96.4% in the assay with CAKI-1 renal; 89.6% in the assay with A498 renal. Moreover, the growth was 93.1% in the assay on CCRF-CEM leukemia and 90.9% in the assay on MOLT-4 leukemia.

With `S=c1sc2c(Cl)nc(-c3cccnc3)nc2n1-c1ccccc1`, the growth in the assay on HCT-15 colon is -32.6% (active); in the assay with HT29 colon, -53.8% (active); in the assay with SNB-75 CNS, 57.1%; with SNB-19 CNS it was 25.2%; in the assay with U251 CNS it was 7.95% (active); in the assay with PC-3 prostate, 1.75% (active). Moreover, the growth was 76.3% with SK-MEL-5 melanoma; -10.2% (active) in the assay with UACC-62 melanoma; -52% (active) in the assay on LOX IMVI melanoma; -58.2% (active) with SK-MEL-28 melanoma; 21.6% with SK-MEL-2 melanoma; 89.6% in the assay with EKVX NSCLC. For the same compound, the growth in the assay on SN12C renal was 2% (active); with UO-31 renal, -85.6% (active); with TK-10 renal, 90.2%; with ACHN renal, -6.92% (active); in the assay with CAKI-1 renal, 73.9%; in the assay with A498 renal, 92%. Further, the results for the growth in the assay with CCRF-CEM leukemia and in the assay on MOLT-4 leukemia were -31.7% (active) and -41.5% (active), respectively.

For `COc1ccc(Nc2nc(-c3cc(O)c(C)c(C)c3O)cs2)cc1`, the growth is 50.4% with HCT-15 colon; 105% in the assay on HT29 colon; 78.8% with SNB-75 CNS; 102% in the assay with SNB-19 CNS; 70.2% with U251 CNS; 43.9% with PC-3 prostate. In addition, the growth in the assay on SK-MEL-5 melanoma was 82.3%; in the assay on UACC-62 melanoma it was 68.9%; in the assay on LOX IMVI melanoma it was 61.5%; with SK-MEL-28 melanoma it was 99.5%; in the assay with SK-MEL-2 melanoma, 94.9%; with EKVX NSCLC, 89.2%. The growth in the assay with SN12C renal was 88.4%; in the assay on UO-31 renal it was 74.7%; with TK-10 renal, 114%; in the assay on ACHN renal, 82.2%; with CAKI-1 renal, 51.6%; with A498 renal it was 101%. The growth in the assay on CCRF-CEM leukemia is 17.8%; in the assay with MOLT-4 leukemia it was 25.7%.
